Our source for the composite z-score and z-score values is PubChem BioAssay.

Structures are written as SMILES. Calls of active or inactive are those of the source.

The nature of assay [1]: small molecules captured by biotinylated probe aFSTL3 – biochemical, small-molecule microarray, fluorescence 635/667, stem cell growth factor project, primary screen (AID 1064).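 Also: measures binding of the biotinylated anti-FSTL3 antibody to printed compounds.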 The conditions noted are these: higher = more signal.
A short description of assay [2]: binders from COS7 lysate, DM2A8 probe, primary screen, torsin A project, cell lysate, small-molecule microarray, fluorescence 635/667 (AID 1065). The conditions noted are these: higher = more signal, COS7 lysate expressing mutant human TOR1A.
The nature of assay [3]: small molecules captured by biotinylated probe aFGF2 – biochemical, small-molecule microarray, fluorescence 635/667, stem cell growth factor project, primary screen (AID 1067).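 Also: measures binding of biotinylated aFGF2 protein to printed compounds on slides; z-score merges feature fluorescence and signal-to-noise across triplicate slides.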 Particulars: higher = more signal.
Assay [4] in a line: small molecules captured by biotinylated probe aFGF10 – biochemical, small-molecule microarray, fluorescence 635/667, stem cell growth factor project, primary screen (AID 1071).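 Also: score merges 667 nm spot intensity and signal to noise from triplicate slides.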 Particulars: higher = more signal.
In assay [5] the target is Neurogenic locus notch homolog protein 2 (Homo sapiens) (UniProt Q04721). The assay can be described thus: small molecules binding Notch2 protein – biochemical, small-molecule microarray, 635 nm fluorescence, stem cell growth factors, primary screen (AID 1073). The conditions noted are these: higher = more signal.
Assay [6] concerns the target Pro-neuregulin-1, membrane-bound isoform (Homo sapiens) (UniProt Q02297). Kind of assay: small molecules binding neuregulin-1 protein – biochemical, small-molecule microarray, fluorescence 635/667, psychiatric disease protein project, primary screen (AID 1075).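 Also: score combines 667 nm spot fluorescence with signal to noise.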 Particulars: NRG1 binding, 635 nm fluorescence, higher = more signal.
For assay [7], the system named is Neuregulin-1 EGF-like domain. The assay can be described thus: small molecules binding NRG1 EGF domain – biochemical, small-molecule microarray, 635 nm fluorescence, primary screen (AID 1081).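 Also: binding of the protein to compounds printed on small-molecule microarray slides.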 Particulars: higher = more signal.
The nature of assay [8]: FRG1 expression reporter modulators in myotubes – cell-based, C2C12 myotubes, firefly/Renilla luciferase, luminescence, FRG1 inhibition for FSHD, primary screen (AID 1084). The conditions noted are these: FRG1 promoter luciferase, higher = more signal, called active from +8 up or from −8 down.
Assay [9] is described as follows: small molecules captured by biotinylated probe aFST – biochemical, small-molecule microarray, fluorescence 635/667, stem cell growth factor project, primary screen (AID 1086).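 Also: score merges 667 nm fluorescence with signal-to-noise of each printed compound spot.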 Particulars: higher = more signal.
Assay [10] is described as follows: binders of probe aHhip on microarray, primary screen, stem cell growth factor project, biochemical, small-molecule microarray, fluorescence 635/667 (AID 1087).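 Also: score merges spot fluorescence at 667nm with spot signal to noise ratio.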 The conditions noted are these: higher = more signal.
Assay [11] concerns PRMT1 (protein arginine N-methyltransferase 1). Kind of assay: small molecules binding arginine methyltransferase PRMT1 – biochemical, small-molecule microarray, 635 nm fluorescence, primary screen (AID 1088).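 Also: binding of Prmt1 protein to compounds spotted on small-molecule microarray slides.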 The conditions noted are these: higher = more signal.
A short description of assay [12]: growth effects on S. cerevisiae YJM789 – YJM789 clinical isolate, OD600, 24 h, basal, primary screen (AID 1089).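 Also: growth of clinical yeast isolate S. cerevisiae YJM 789 seeded 1000 cells per well; test concentration not given here.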 Particulars: higher = more signal, called active from +8 up or from −8 down.
A short description of assay [13]: S. pombe growth modifiers, basal conditions – strain 972, OD600, 24 h, no modulator, primary screen (AID 1090).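 Also: basal condition with compound alone and no growth modifier present; test concentration not given here.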 Particulars: S. pombe 972 growth, higher = more signal, called active from +8 up or from −8 down.
Assay [14] in a line: budding yeast growth modifiers under rapamycin – strain BY4716, OD600, 96 h, primary screen (AID 1091). Also: test concentration not given here. The conditions noted are these: S. cerevisiae BY4716 + rapamycin, higher = more signal, called active from +8 up or from −8 down.
Assay [15] has as its target Torsin-1A-interacting protein 2 (Homo sapiens) (UniProt Q8NFQ8). Kind of assay: small molecules binding lysate-expressed LULL1 – cell lysate, human LULL1 lysate, 635/667 nm fluorescence, primary screen (AID 1092).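 Also: probe is lysate of COS7 cells overexpressing human LULL1; score merges per-feature 667 nm fluorescence with signal-to-noise.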 The conditions noted are these: small-molecule microarray, hLULL1 lysate binding, 635 nm fluorescence; higher = more signal.
A short description of assay [16]: optical density change of DRC41 E. coli – strain DRC41, OD650, 24 h, E. coli filamentation project, primary screen (AID 1093).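 Also: MC1000 strain lacking acrAB efflux and sulA so SOS filamentation is blocked; test concentration not given here.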 Particulars: E. coli DRC41 growth, higher = more signal, called active from +8 up or from −8 down.
Assay [17] can be described thus: probe aLefty2 binding to arrayed compounds – biochemical, biotinylated probe, 635/667 nm fluorescence, primary screen (AID 1094).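 Also: score merges spot fluorescence near 667 nm with spot signal-to-noise ratio.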 The conditions noted are these: small-molecule microarray, higher = more signal.
The subject of assay [18] is Noggin (protein binding on small-molecule microarray). The assay can be described thus: small molecules binding Noggin protein – biochemical, 635/667 nm fluorescence, primary screen (AID 1095).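 Also: score merges 667 nm feature fluorescence with signal to noise over triplicate slides.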 Particulars: 635 nm fluorescence, higher = more signal.
In assay [19] the target is Neurogenic locus notch homolog protein 3 (Homo sapiens) (UniProt Q9UM47). The assay can be described thus: small molecules binding NOTCH3 protein – biochemical, 635/667 nm fluorescence, primary screen (AID 1096). The conditions noted are these: small-molecule microarray, 635 nm fluorescence, higher = more signal.
Neurogenic locus notch homolog protein 3 (Homo sapiens), sequence (Q9UM47 whole entry, looked up): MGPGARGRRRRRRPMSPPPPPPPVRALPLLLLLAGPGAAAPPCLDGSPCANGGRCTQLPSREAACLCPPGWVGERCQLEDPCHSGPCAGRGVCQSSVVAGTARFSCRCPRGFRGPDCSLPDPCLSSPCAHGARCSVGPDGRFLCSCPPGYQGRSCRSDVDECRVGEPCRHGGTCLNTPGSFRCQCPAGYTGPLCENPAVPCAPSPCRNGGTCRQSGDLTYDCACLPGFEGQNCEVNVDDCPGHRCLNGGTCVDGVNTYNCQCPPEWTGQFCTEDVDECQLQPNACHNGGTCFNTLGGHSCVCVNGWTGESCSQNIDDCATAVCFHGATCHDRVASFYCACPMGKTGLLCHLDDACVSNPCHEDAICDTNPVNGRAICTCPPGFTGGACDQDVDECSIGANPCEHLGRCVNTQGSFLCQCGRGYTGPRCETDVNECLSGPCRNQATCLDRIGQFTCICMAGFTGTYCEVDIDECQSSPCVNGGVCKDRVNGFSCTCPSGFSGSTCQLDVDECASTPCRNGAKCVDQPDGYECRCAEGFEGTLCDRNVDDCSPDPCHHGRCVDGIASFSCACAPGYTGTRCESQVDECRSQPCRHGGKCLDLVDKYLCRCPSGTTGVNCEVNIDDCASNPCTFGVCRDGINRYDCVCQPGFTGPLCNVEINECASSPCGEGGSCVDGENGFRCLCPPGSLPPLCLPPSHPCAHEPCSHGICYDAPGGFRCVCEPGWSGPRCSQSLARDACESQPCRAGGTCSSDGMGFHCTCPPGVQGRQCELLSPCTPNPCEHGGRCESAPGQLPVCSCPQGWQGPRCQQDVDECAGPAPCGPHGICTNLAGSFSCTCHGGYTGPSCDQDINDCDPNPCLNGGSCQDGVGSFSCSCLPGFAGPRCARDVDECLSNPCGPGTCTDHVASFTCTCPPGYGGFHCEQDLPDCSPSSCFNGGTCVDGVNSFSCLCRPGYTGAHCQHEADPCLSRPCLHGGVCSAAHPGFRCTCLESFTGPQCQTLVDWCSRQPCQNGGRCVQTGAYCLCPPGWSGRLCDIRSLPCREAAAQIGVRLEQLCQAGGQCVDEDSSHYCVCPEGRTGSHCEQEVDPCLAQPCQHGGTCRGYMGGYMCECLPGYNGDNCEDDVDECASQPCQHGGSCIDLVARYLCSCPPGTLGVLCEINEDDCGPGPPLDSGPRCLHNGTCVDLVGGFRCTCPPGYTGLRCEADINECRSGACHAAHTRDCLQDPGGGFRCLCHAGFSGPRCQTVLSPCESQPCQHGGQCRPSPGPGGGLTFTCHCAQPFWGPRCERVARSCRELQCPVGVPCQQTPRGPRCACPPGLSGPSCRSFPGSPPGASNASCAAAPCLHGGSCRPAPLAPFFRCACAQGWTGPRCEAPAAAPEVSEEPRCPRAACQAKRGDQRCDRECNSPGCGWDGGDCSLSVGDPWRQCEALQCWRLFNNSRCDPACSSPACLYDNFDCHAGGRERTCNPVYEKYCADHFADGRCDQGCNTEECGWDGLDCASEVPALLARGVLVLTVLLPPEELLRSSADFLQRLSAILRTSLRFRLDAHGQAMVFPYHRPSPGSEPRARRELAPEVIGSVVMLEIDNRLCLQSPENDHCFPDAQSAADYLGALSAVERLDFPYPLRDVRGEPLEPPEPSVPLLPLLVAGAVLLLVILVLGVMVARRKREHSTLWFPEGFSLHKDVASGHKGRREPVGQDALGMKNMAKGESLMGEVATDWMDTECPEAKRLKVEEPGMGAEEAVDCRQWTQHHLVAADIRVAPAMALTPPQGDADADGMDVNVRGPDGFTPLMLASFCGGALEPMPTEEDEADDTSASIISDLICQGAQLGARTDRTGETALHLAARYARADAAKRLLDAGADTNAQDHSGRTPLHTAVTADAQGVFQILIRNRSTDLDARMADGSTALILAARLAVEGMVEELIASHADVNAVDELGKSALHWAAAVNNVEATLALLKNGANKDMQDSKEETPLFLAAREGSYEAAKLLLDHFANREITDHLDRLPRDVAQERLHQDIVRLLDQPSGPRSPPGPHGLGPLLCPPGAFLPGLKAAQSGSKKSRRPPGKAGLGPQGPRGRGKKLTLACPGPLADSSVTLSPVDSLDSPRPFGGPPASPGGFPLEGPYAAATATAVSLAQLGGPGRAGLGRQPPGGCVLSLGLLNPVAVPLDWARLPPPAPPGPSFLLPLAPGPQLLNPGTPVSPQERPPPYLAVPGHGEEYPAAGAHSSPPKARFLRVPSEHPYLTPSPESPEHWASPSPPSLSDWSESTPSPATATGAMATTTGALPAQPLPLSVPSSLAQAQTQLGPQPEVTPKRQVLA
A short description of assay [20]: probe aEGFR binding to arrayed compounds – biochemical, biotinylated probe, 635/667 nm fluorescence, primary screen (AID 1097).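 Also: probe is a biotinylated anti-EGFR antibody binding compounds printed on slides; score combines fluorescence near 667 nm and signal to noise of each spot.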 Particulars: small-molecule microarray, higher = more signal.

Torsin-1A-interacting protein 2 (Homo sapiens), sequence (Q8NFQ8 whole entry, looked up): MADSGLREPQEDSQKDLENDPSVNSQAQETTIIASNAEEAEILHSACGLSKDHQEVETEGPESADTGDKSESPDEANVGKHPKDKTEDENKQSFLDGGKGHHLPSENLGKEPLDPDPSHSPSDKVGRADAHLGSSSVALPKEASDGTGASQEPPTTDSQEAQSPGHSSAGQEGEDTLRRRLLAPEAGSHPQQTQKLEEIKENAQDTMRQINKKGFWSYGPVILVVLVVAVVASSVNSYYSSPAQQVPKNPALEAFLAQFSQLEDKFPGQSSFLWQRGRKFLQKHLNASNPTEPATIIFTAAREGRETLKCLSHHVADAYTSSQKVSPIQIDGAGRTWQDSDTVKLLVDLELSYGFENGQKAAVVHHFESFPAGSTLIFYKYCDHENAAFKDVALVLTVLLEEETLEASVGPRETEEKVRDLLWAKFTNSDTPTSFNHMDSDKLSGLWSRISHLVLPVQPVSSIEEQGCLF
Pro-neuregulin-1, membrane-bound isoform (Homo sapiens), sequence (Q02297 whole entry, looked up, the tested form may be a part, canonical isoform): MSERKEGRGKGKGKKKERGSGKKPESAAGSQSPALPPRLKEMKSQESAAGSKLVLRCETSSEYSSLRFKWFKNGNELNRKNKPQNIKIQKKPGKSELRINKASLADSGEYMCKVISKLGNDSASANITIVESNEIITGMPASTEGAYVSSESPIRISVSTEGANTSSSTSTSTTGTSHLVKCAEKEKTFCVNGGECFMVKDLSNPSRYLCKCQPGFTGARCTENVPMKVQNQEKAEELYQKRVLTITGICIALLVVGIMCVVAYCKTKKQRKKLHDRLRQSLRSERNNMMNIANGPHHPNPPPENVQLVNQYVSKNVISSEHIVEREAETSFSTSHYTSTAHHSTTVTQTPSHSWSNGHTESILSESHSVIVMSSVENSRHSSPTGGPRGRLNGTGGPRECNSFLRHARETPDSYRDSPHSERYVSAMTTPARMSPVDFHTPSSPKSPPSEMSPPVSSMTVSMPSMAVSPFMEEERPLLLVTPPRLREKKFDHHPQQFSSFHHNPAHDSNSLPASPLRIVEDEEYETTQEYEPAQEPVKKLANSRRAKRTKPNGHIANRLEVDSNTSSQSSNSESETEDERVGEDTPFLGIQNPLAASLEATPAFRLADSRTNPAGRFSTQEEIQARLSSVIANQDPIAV

Turning to `COCCOC(=O)N1C(=O)[C@@]2(c3cc(C#CC4(O)CCCCCC4)ccc31)[C@H](C(=O)NC[C@H](O)c1ccccc1)[C@H]1C(=O)O[C@H](c3ccccc3)[C@H](c3ccccc3)N1[C@@H]2c1ccc(O)cc1`, the composite z-score in assay [1] was -0.0443; in [2], 0.224; in assay [3], -0.0193; in assay [4], 1; in assay [5], 0.496; in assay [6], 0.802. The composite z-score in assay [7] is 1.28; in assay [9], 0.153; in [10] it was 0.176; in assay [11], 1.48; in assay [15], 2.49; in assay [17] it was -0.0289. Further, the composite z-score was 0.3 in assay [18], 0.871 in assay [19] and -0.0703 in [20]. For the same compound, the z-score in [8] was -0.0865 (inactive); in [12], 0.295 (inactive); in [13] it was 0.956 (inactive); in [14], 0.927 (inactive); in assay [16] it was 1.43 (inactive).
With `Cc1ccc(S[C@]2(C(=O)NCCCN(C)C)CC(=O)N(Cc3ccccc3Cl)[C@@H]2c2ccc(CO)cc2I)cc1`, the composite z-score is 1.23 in assay [1]; -0.42 in assay [2]; -0.0996 in assay [3]; -0.855 in assay [4]; -1.17 in assay [5]; 1.07 in assay [6]. Besides, the composite z-score is 0.801 in [7]; 0.141 in [9]; -0.0346 in [10]; -0.338 in assay [11]; 0.605 in [15]; 0.258 in assay [17]. The composite z-score in assay [18] was -0.845; in assay [19] it was -1.22; in assay [20] it was -0.209. Also, the z-score in assay [8] was -1.4 (inactive); in assay [12], 0.641 (inactive); in assay [13] it was -2.52 (inactive); in assay [14], 1.43 (inactive); in assay [16], 0.562 (inactive).
As to `C=C(CCCC)C(=O)CC[C@H](OC(C)=O)c1ccccc1OCCO`, the composite z-score in assay [1] was -0.327; in assay [2], -0.0867; in assay [3], -0.0471; in [4], 0.776; in assay [5] it was 0.435; in assay [6], 0.898. Besides, the composite z-score was -0.0255 in [7]; 0.167 in assay [9]; -0.358 in [10]; 1.19 in assay [11]; 0.383 in assay [15]; -0.12 in assay [17]. In addition, the composite z-score is 0.0384 in assay [18], 0.67 in [19] and -0.177 in assay [20]. Further, the z-score in assay [8] was -0.881 (inactive); in assay [12], 0.489 (inactive); in assay [13] it was -2.03 (inactive); in assay [14], -0.438 (inactive); in [16] it was 0.733 (inactive).
Turning to `O=C1N(Cc2ccccc2)c2ccccc2[C@H]2OC(c3ccc(OCCCO)cc3)=N[C@@]12Cc1ccccc1`, the composite z-score was determined as 0.85 in assay [1]; 0.205 in assay [2]; 0.202 in assay [3]; 0.862 in assay [4]; 0.45 in [5]; 0.924 in assay [6]. The composite z-score is 1.3 in assay [7]; 1.03 in assay [9]; 0.115 in assay [10]; 1.54 in assay [11]; 2.58 in assay [15]; -0.0058 in [17]. Further, the composite z-score was 1.54 in assay [18], 1.1 in assay [19] and -0.0525 in [20]. Further, the z-score in assay [8] was -1.69 (inactive); in [12] it was -0.915 (inactive); in assay [13] it was -0.469 (inactive); in assay [14], 6.52 (inactive); in assay [16], -0.905 (inactive).
For the compound `CC(c1ccccc1)C(O)C1C=CC2C(=O)N(c3ccccc3)C(=O)C2N1Nc1ccc(C#N)cc1` (stereo not given), the composite z-score in [1] is -0.177; in assay [2], 0.358; in assay [3], 0.255; in assay [4], 0.752; in assay [5], 1.59; in assay [6], 1.91. Also, the composite z-score was 1.34 in [7]; 1.42 in assay [9]; 0.0139 in assay [10]; 1.55 in assay [11]; 3.88 in [15]; 0.123 in assay [17]. Further, the composite z-score turned out to be 0.562 in assay [18], 1.04 in assay [19] and 0.066 in assay [20]. Also, the z-score in [8] was -0.948 (inactive); in assay [12] it was -2.46 (inactive); in assay [13], 1.16 (inactive); in assay [14], 37.9 (active); in [16], 0.939 (inactive).
